Measured values as given in PubChem BioAssay (NCATS).
Results filed as inconclusive are left out. Unmarked numbers belong to inactive results. The source made the active and inactive calls. Calls follow the shape of the dose curve; as a rule, active = well fitted cell-killing curve with a large enough effect; inconclusive = small, poorly fitted or top-dose-only effect; inactive = flat fitted curve, though single readings scatter.

Test: Cell Viability - LYMP2-026 (AID 989); also: nearly all actives have a fitted effect of over 50% in size
Conditions: LYMP2-026 lymphoblastoid cell viability, qHTS; series mostly up to 92.2 µM; activity change, negative = cytotoxic: at the top concentration
Source text: NIH Chemical Genomics Center [NCGC]
NIH Molecular Libraries Screening Centers Network [MLSCN]
National Institutes of Environmental Health Sciences [NIEHS]
National Toxicology Program [NTP]
We have developed a 1536-well cell-based assay for quantitative high throughput screening (qHTS) against a number of cell lines to determine in vitro cytotoxicity of small molecules. This particular assay uses a human lymphoblastoid cell line (LYMP2-026) purchased from Coriell Institute for Medical Research.
NCGC Assay Protocol Summary:
The CellTiter-Glo luminescent cell viability assay (Promega) is a homogeneous method to measure the number of viable cells in culture. The end point readout of this assay is based on quantitation of intracellular ATP, an indicator of metabolic activity, using the luciferase reaction. Luciferase catalyzes the oxidation of beetle Luciferin to oxyluciferin and light in the presence of ATP. The luminescent signal is proportional to amount of ATP present.
Using the CellTiter-Glo luminescent cell viability assay, the amount of cellular ATP was measured in the lymphoblastoid cell line with complete culture medium following compound treatment for 24 hours. The assay was performed in opaque white Kalypsys 1536-well plates. In the screen, tetraoctylammonium bromide was used as positive control. Library compounds were measured for their ability to cause acute toxicity in the cell line, as reflected by a decrease in intracellular ATP levels, in a concentration-dependent manner. […] AC50 values were determined from concentration-response data modeled with the standard Hill equation.
qHTS protocol for CellTiter Glo lymphoblastoid cellular assay
[Step] [Parameter] [Value] [Description]
1. Reagent; 5 uL; 2500 lymphoblastoid cells/well
2. Time; 5 hr; 37 C incubation
4. Controls; 23 nL; Tetraoctylammonium bromide 6.4pM to 92 uM
5. Time; 24 hr; 37 C incubation
6. Reagent; 5 uL; CellTiter Glo reagent
7. Time; 30 min; Room Temperature
8. Detection; Luminescence; Viewlux plate reader
Keywords: cell viability, cytotoxicity, lymphoblastoid cell line, luminescence, NTPHTS, NTPHTS_NCGC, NIEHS, DSSTox, MLSMR, MLSCN, NIH Roadmap, qHTS, NCGC
% is scaled to controls: 0 for no effect and ±100 for the full control effect.

Question: Which “activity change, negative = cytotoxic” value does the source give for `NCCS(=O)(=O)O` here?
Answer: Its value is -10.4%.

Question: Which “activity change, negative = cytotoxic” value does the source give for `COc1ccc2[nH]cc(CCNC(C)=O)c2c1` here?
Answer: Its value is 4.33%.

Question: With `CC(C)C(=O)Nc1ccc([N+](=O)[O-])c(C(F)(F)F)c1` as the molecule, how does the “activity change, negative = cytotoxic” value read?
Answer: Its value is -16.6%.

Question: Which “activity change, negative = cytotoxic” value does the source give for `O=c1[nH]cc(F)c(=O)[nH]1` here?
Answer: Its value is -30.6%.

Question: For `Nc1c2c(nc3ccccc13)CCCC2`, which “activity change, negative = cytotoxic” value is on record?
Answer: Its value is -24.2%.

Question: With `Cn1c(=O)c2c(ncn2C)n(C)c1=O` as the molecule, how does the “activity change, negative = cytotoxic” value read?
Answer: Its value is -2.86%.

Question: Which outcome does the source give for `Cc1cn([C@H]2C=C[C@@H](CO)O2)c(=O)[nH]c1=O` here?
Answer: Its outcome is “inactive”.

Question: Which “activity change, negative = cytotoxic” value does the source give for `CC(C)NCC(O)c1ccc(O)c(O)c1` (stereo not drawn) here?
Answer: Its value is -22.7%.

Question: Which “activity change, negative = cytotoxic” value does the source give for `O=c1c(-c2ccc(O)cc2)coc2cc(O)cc(O)c12` here?
Answer: Its value is -9.73%.

Question: With `COc1ccc2c(c1)c(CC(=O)O)c(C)n2C(=O)c1ccc(Cl)cc1` as the molecule, how does the “activity change, negative = cytotoxic” value read?
Answer: The value was -12.6%.

Question: For `Cc1cn([C@H]2C[C@H](N=[N+]=[N-])[C@@H](CO)O2)c(=O)[nH]c1=O`, which “activity change, negative = cytotoxic” value is on record?
Answer: The value was 4.31%.

Question: Which “activity change, negative = cytotoxic” value does the source give for `Clc1ccc(C(c2ccccc2Cl)C(Cl)Cl)cc1` (stereo not drawn) here?
Answer: Its value is -5.41%.

Question: For `CCC1(c2ccccc2)C(=O)NCNC1=O`, which “activity change, negative = cytotoxic” value is on record?
Answer: Its value is -4.45%.

Question: Which “activity change, negative = cytotoxic” value does the source give for `Cn1c(=O)c2[nH]cnc2n(C)c1=O` here?
Answer: Its value is -8.48%.

Question: With `N[C@@H](Cc1c[nH]c2ccc(O)cc12)C(=O)O` as the molecule, how does the “activity change, negative = cytotoxic” value read?
Answer: The value was -6.64%.

Question: For `Nc1ccn([C@H]2CC[C@@H](CO)O2)c(=O)n1`, which “activity change, negative = cytotoxic” value is on record?
Answer: The value was -0.939%.

Question: Which “activity change, negative = cytotoxic” value does the source give for `NS(=O)(=O)c1cc2c(cc1Cl)NCNS2(=O)=O` here?
Answer: The value was 12.5%.

Question: Which “activity change, negative = cytotoxic” value does the source give for `Cc1ccc(-c2cc(C(F)(F)F)nn2-c2ccc(S(N)(=O)=O)cc2)cc1` here?
Answer: The value was -6.95%.
